Measurements: PubChem BioAssay AID1159580 (chemical genetic matrix, 2015)
Several values for one entry are separate records, joined by “and”; a condition that tells them apart may be missing. Identical values can stand only once. Hit rate of the full screen: of about 5,500 compounds, about 2,000 (36%) were called active. Roughly 18% stayed inconclusive and do not appear here. Rule as the data show it: active = normalized growth mostly below about 0.91 (no sharp cut-off); inconclusive = no clear call, values can overlap the other calls; inactive = mostly above about 0.92. The list shows a part of the results.

Test: chemical genetic growth profiling, strain panel (AID 1159580);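 also: tested at 20 µM; growth read once vehicle control cultures reached saturation at 30 °C; 1 = growth at the plate median or of vehicle wells; lower values mean less growth of the strain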
Settings: S. cerevisiae deletion strains, growth OD

Measured: normalized growth

COc1ccc2c(c1)O[C@H]1c3ccc(OC)cc3OC[C@@H]21
inactive: locus YAL021C, strain ccr4, stronger effect = lower value 1.03 | locus YAL026C, strain drs2, stronger effect = lower value 1.02 | locus YAL030W, strain snc1, stronger effect = lower value 1.02 | locus YBL061C, strain skt5, stronger effect = lower value 1.02 | locus YBR009C, strain hhf1, stronger effect = lower value 1 | locus YBR021W, strain FUR4, stronger effect = lower value 0.961 | locus YBR023C, strain chs3, stronger effect = lower value 1.02 | locus YBR171W, strain sec66, stronger effect = lower value 1.03 | locus YBR229C, strain ROT2, stronger effect = lower value 0.975 | locus YBR231C, strain swc5, stronger effect = lower value 1.01 | locus YBR279W, strain paf1, stronger effect = lower value 1.02 | locus YCL011C, strain gbp2, stronger effect = lower value 1.02 | locus YCL016C, strain dcc1, stronger effect = lower value 1.03 | locus YCL029C, strain bik1, stronger effect = lower value 0.99 | locus YCL069W, strain vba3, stronger effect = lower value 1.03 | locus YCR088W, strain abp1, stronger effect = lower value 1.02 | locus YDL005C, strain med2, stronger effect = lower value 1.02 | locus YDL035C, strain GPR1, stronger effect = lower value 0.945 | locus YDL040C, strain nat1, stronger effect = lower value 1.01 | locus YDL074C, strain BRE1, stronger effect = lower value 0.911 | locus YDL101C, strain DUN1, stronger effect = lower value 0.984 | locus YDL185W, strain tfp1, stronger effect = lower value 0.98 | locus YDR001C, strain nth1, stronger effect = lower value 1.01 | locus YDR069C, strain doa4, stronger effect = lower value 1.01 | locus YDR137W, strain rgp1, stronger effect = lower value 1.06 | locus YDR150W, strain NUM1, stronger effect = lower value 0.986 | locus YDR159W, strain sac3, stronger effect = lower value 1.05 | locus YDR162C, strain NBP2, stronger effect = lower value 0.937 | locus YDR195W, strain ref2 0.976 | locus YDR297W, strain sur2, stronger effect = lower value 1.03 | locus YDR334W, strain swr1, stronger effect = lower value 1.02 | locus YDR335W, strain msn5, stronger effect = lower value 1.03 | locus YDR388W, stronger effect = lower value 0.956 | locus YDR392W, strain spt3, stronger effect = lower value 1.03 | locus YEL003W, strain gim4, stronger effect = lower value 1.02 | locus YEL037C, strain rad23, stronger effect = lower value 1.02 | locus YEL061C, strain CIN8 (second series), stronger effect = lower value 1.02 | locus YEL061C, strain CIN8, stronger effect = lower value 0.985 | locus YER015W, strain faa2, stronger effect = lower value 1.03 | locus YER016W, strain bim1, stronger effect = lower value 1.02 | locus YER110C, stronger effect = lower value 0.924 | locus YER111C, strain swi4, stronger effect = lower value 1.02 | locus YER155C, strain BEM2 (second series), stronger effect = lower value 1.04 | locus YER167W, strain BCK2, stronger effect = lower value 0.989 | locus YFR010W, strain ubp6, stronger effect = lower value 1.01 | locus YGL167C, strain pmr1, stronger effect = lower value 1.02 | locus YGL173C, strain kem1, stronger effect = lower value 1.02 | locus YGL227W, strain vid30, stronger effect = lower value 1.02 | locus YGL240W, strain doc1, stronger effect = lower value 1.03 | locus YGL253W, strain hxk2, stronger effect = lower value 1.02 | locus YGR078C, strain PAC10, stronger effect = lower value 0.928 | locus YHR013C, strain ard1, stronger effect = lower value 1.05 | locus YHR027C, strain rpn1, stronger effect = lower value 1.02 | locus YHR030C, strain SLT2, stronger effect = lower value 0.977 | locus YHR079C, strain IRE1 (second series), stronger effect = lower value 0.95 | locus YHR079C, strain IRE1, stronger effect = lower value 0.964 | locus YHR094C, strain hxt1, stronger effect = lower value 0.968 | locus YHR129C, strain ARP1, stronger effect = lower value 1 | locus YHR142W, strain chs7, stronger effect = lower value 1.02 | locus YHR200W, strain rpn10, stronger effect = lower value 0.944 | locus YIL066C, strain RNR3, stronger effect = lower value 0.977 | locus YIL073C, strain SPO22, stronger effect = lower value 0.961 | locus YIL125W, strain kgd1, stronger effect = lower value 0.973 | locus YJL092W, strain hpr5, stronger effect = lower value 1.02 | locus YJL095W, strain BCK1 (second series), stronger effect = lower value 1.01 | locus YJL115W, strain asf1, stronger effect = lower value 1.03 | locus YJL129C, strain trk1, stronger effect = lower value 1.05 | locus YJL134W, strain LCB3, stronger effect = lower value 0.992 | locus YJL154C, strain vps35, stronger effect = lower value 1.02 | locus YJL164C, strain tpk1, stronger effect = lower value 1.02 | locus YJL166W, strain qcr8, stronger effect = lower value 1.02 | locus YJL168C, strain set2, stronger effect = lower value 0.955 | locus YJL187C, strain SWE1 (second series), stronger effect = lower value 0.96 | locus YJL187C, strain SWE1, stronger effect = lower value 1.02 | locus YJR066W, strain TOR1, stronger effect = lower value 0.927
0.684 (active) and 0.982 (inactive): locus YJL095W, strain BCK1, stronger effect = lower value
active: locus YDL192W, strain arf1, stronger effect = lower value 0.897 | locus YDR101C, strain arx1, stronger effect = lower value 0.911 | locus YDR318W, strain mcm21, stronger effect = lower value 0.87 | locus YDR502C, strain sam2, stronger effect = lower value 0.876 | locus YGL078C, strain dbp3, stronger effect = lower value 0.897 | locus YGL086W, strain mad1, stronger effect = lower value 0.882 | locus YGL248W, strain PDE1, stronger effect = lower value 0.863 | locus YGR135W, strain pre9, stronger effect = lower value 0.84 | locus YGR252W, strain gcn5, stronger effect = lower value 0.669 | locus YIR030C, strain dcg1, stronger effect = lower value 0.927
